Experimental findings from PubChem BioAssay (Tox21) are described below.

Records with an inconclusive call do not appear. A call without a number means that no potency is given here. Activity calls are given as the source filed them. Calls come from the whole dose curve; as a rule, active = well fitted cell-killing curve with a large enough effect in the repeat runs; inconclusive = weak or mixed curves, or effect the other way; inactive = no such curve, though single readings can be large or run the other way.

The nature of the test: qHTS assay to identify small molecule agonists of the RXR signaling pathway - cell viability counter screen (AID 1159529). Note: nearly all actives have a fitted effect of over 50% in size. The settings on record: RXR-alpha-bla HEK293T viability, CellTiter-Glo, 16 h; series mostly up to 35.3 µM. In outline:
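Cell viability is measured by CellTiter-Glo luminescence, 30 min at room temperature, in wells already read for beta-lactamase. Engineered HEK 293T cells (RXR-alpha-UAS-bla) are dosed 16 hr at 37 C. Tetraoctyl ammonium bromide serves as positive control.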
As for `CS(=O)(=O)O`, the Potency entry is “inactive”.

Consider `CCOC(C)(C)C`, for which the Potency result is “inactive”.

Consider `O=Cc1cccc([N+](=O)[O-])c1`, for which the Potency entry is “inactive”.

As for `N=C(N)c1ccc(OCCCOc2ccc(C(=N)N)cc2)cc1`, the Potency result is “inactive”.

Take `NC(=O)COCCN1CCN(C(c2ccccc2)c2ccc(Cl)cc2)CC1` (configuration not stated): the Potency entry is “inactive”.

Take `C/C=C(\C)C#N`: the Potency entry is “inactive”.

In the case of `CCCCCCOC(=O)CCCCC(=O)OCCCCCC`, the Potency entry is “inactive”.

`C[C@@H]1CCN(C(=O)[C@H](CCCN=C(N)N)NS(=O)(=O)c2cccc3c2NC[C@H](C)C3)[C@@H](C(=O)O)C1`: the Potency entry was “inactive”.

As for `CCc1nccnc1CC`, the Potency entry was “inactive”.

On to `COC(C)(C)CCCC(C)CC=O` (configuration not stated), for which the Potency result is “inactive”.

For `CCCc1cc(C(N)=S)ccn1`, the Potency entry is “inactive”.

Regarding `O=C(O)CCCl`, the Potency entry is “inactive”.

On to `O=C(O)c1ccccc1OP(=O)(O)O`, for which the Potency entry is “inactive”.

For the compound `Cn1cc(S(C)=O)c(=O)c2ccc(F)cc21` (configuration not stated), the Potency entry is “inactive”.

`O=c1[nH]c(=O)n([C@H]2C[C@H](O)[C@@H](CO)O2)cc1I`: the Potency entry is “inactive”.

On to `CC(=O)Nc1ccc(S(N)(=O)=O)cc1`, for which the Potency result was “inactive”.

In the case of `C=C(C)C(=O)OCCCCCCCC(C)C`, the Potency result was “inactive”.

Take `CC(C)(CC(=O)O)C(=O)O`: the Potency entry was “inactive”.

Regarding `CO[C@]12C[C@@H](COC(=O)c3cncc(Br)c3)CN(C)[C@@H]1Cc1cn(C)c3cccc2c13`, the Potency entry is “inactive”.

`CC(=O)CC(C)C`: the Potency result was “inactive”.

Turning to `O=[N+]([O-])c1ccc(F)cc1F`, the Potency entry is “inactive”.

For `Nc1c[n+](N2CCOCC2)no1`, the Potency entry is “inactive”.

`CC/C=C\CCOC(C)=O`: the Potency result was “inactive”.

As to `COC(=O)NN`, the Potency entry is “inactive”.

In the case of `C1CN(CCOCCN2CCOCC2)CCO1`, the Potency entry was “inactive”.

`C[C@H]1C[C@@H](O)CC(C)(C)C1`: the Potency entry is “inactive”.

Take `C=CCCCCCCCCC=O`: the Potency result is “inactive”.
